# Screening results (PubChem)
# This is a sample that favours compounds with a hit; in the whole collection about 9% have one here.
# PLK1 PBD block: PLK1 (human) polo-box domain binding inhibition. P53350. Plk1 PBD binding of FITC phosphopeptide, fluorescence polarization. Potency, µM, for inactives: max response, negative = inhibition, actives largely listed as inhibitors. actives 2.8% (n = 360,000). AID 720504; also: series mostly up to about 57 µM; % is scaled to controls: 0 for no effect and ±100 for the full control effect; nearly all actives have a fitted effect of over 65% in size
# G9a inh: G9a (human) methyltransferase inhibition | Q96KQ7 | G9a H3K9 monomethylation, AlphaScreen, 2 h | Potency, µM (doses to about 102 µM), inactives show at the highest dose activity, negative = inhibition, actives largely listed as inhibitors | actives 8.8% (n = 350,000) | AID 504332; also: % is scaled to controls: 0 for no effect and ±100 for the full control effect; nearly all actives have a fitted effect of over 75% in size
# Target sequence (Q96KQ7 913-1193 limits assumed): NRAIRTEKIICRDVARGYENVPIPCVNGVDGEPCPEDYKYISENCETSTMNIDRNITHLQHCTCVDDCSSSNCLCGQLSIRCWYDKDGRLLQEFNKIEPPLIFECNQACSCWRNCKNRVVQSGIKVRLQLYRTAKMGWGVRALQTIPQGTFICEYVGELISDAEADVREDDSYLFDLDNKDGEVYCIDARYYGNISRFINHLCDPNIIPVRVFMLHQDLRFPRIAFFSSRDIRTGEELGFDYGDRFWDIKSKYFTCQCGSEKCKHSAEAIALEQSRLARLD
#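 Methyltransferase reactions run at room temperature for 2 h (20 nM enzyme, 500 nM biotin-H3K9 peptide, 20 uM SAM) after a 15 min compound preincubation; product detected by AlphaScreen beads and anti-H3K9me1 antibody.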
# HP1b binding inh: inhibitors of HP1-beta chromodomain binding to methylated histone tails; P83916; AlphaScreen HP1-beta / biotin-H3K9me3 peptide binding; Potency, µM (doses to about 114 µM), for the others: at the top dose activity change, negative = inhibition, usual class: inhibitors; actives 0.56% (n = 390,000); AID 540317; also: nearly all actives have a fitted effect of over 70% in size
# Target sequence (P83916 whole entry, looked up): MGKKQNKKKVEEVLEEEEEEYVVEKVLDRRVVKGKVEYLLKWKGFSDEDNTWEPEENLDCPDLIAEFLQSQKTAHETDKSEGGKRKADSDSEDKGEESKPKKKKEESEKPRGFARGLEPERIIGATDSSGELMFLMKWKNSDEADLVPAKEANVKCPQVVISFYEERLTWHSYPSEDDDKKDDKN
#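 HP1-beta protein (50 nM final) preincubated 30 min at room temperature with biotinylated H3(1-18)K9me3 peptide (50 nM) in PBS pH 7.4, 0.01% Tween-20, then compound added for 30 min. AlphaScreen streptavidin donor/nickel chelate acceptor beads (10 ug/mL final), 30 min dark, luminescence read.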
# 12-LOX inh: inhibitors of human 12S-lipoxygenase ALOX12. purified 12hLO, xylenol orange hydroperoxide absorbance. actives 1.1% (n = 580,000). Potency, µM (titrated, usually from 108 µM), without a hit: at the top dose activity change, negative = inhibition, actives largely listed as inhibitors. P18054; also: % is scaled to controls: 0 for no effect and ±100 for the full control effect
#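 Purified human 12hLO at 150 nM in 25 mM Hepes, 0.01% Triton X-100, pH 7.0, preincubated 15 min at room temperature with compound. Reaction started with 40 uM arachidonic acid, 30 min at room temperature. Hydroperoxide measured by Fe-xylenol orange, 573/405 nm absorbance ratio.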
# JMJD2A Tudor inh: inhibitors of human JMJD2A Tudor domain; O75164; AID 504339; Potency, µM (top dose mostly 114 µM), inactives show top-dose activity change, negative = inhibition, hits mostly inhibitors; AlphaScreen JMJD2A-Tudor / H3K4me3 peptide binding; actives 4.4% (n = 390,000); also: % is scaled to controls: 0 for no effect and ±100 for the full control effect; nearly all actives have a fitted effect of over 50% in size
# BAZ2B inh: inhibitors of human BAZ2B bromodomain; Q9UIF8; AlphaScreen BAZ2B-H3K14Ac peptide displacement; Potency, µM (top dose mostly 114 µM), for inactives: top-dose activity change, negative = inhibition, most hits filed as inhibitors; actives 4.4% (n = 360,000); also: % is scaled to controls: 0 for no effect and ±100 for the full control effect; nearly all actives have a fitted effect of over 60% in size
#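 Inhibition is scored as reduced AlphaScreen emission. The BAZ2B/b-H3(5-23)K14Ac complex (50 nM each) in PBS pH 7.4, 0.01% Tween-20 meets compound (up to 110 uM) for 30 min at RT before bead addition.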
# Starred values were filed as active, the others as inactive; ? = inconclusive; . = no result given; ! = not active in a repeat; [ ] = another dose, or the depositor's remark. Calls follow the shape of the dose curve; as a rule, active = well fitted curve in the direction sought with a large enough effect; inconclusive = small, poorly fitted or top-dose-only effect, or another doubt; inactive = no such curve, though single readings can be large; an effect the other way counts as inactive or inconclusive. Potency is read from the fitted curve at half-maximal effect.
SMILES,PLK1 PBD block,G9a inh,HP1b binding inh,12-LOX inh,JMJD2A Tudor inh,BAZ2B inh
COc1ccc2c(CC(=O)OCC(=O)c3ccccc3OC)coc2c1,-17%,-7%[59 µM],28%,0%,-6%[11.4 µM],-7%
COc1ccc2oc(-c3ccc(NC(=O)c4ccccc4)cc3)nc2c1,.,.,.,6%,.,.
CC(CN1CCCC1)C(=O)NN (stereo not drawn),5%,2%,56%,35%,-7%,-12%
CCC(=O)Nc1ccccc1Oc1ccccc1,24µM*,5%[59 µM],?,0%,56µM*,10%
Cc1ccc(C(=O)Oc2c(S(=O)(=O)c3ccccc3)c(C)nn2-c2ccccc2)cc1,.,?,6%,0%,14µM*,?
COc1ccc(CCCc2nnc(SCC(=O)Nc3ccc(OC)cc3)o2)cc1,1%,?,-5%,?,28µM*!,3%
Cc1ccc(NC(=O)c2ncn(CCCN[C@H](C)c3cccc4ccccc34)n2)cc1C,-8%,.,-6%,?,?,.
Cn1ccnc1SCC(=O)c1ccc(Br)cc1,-26%,50µM*,-14%,-22%[57.4 µM],?,?
COc1cc(OC)cc(-c2n[nH]c(=S)n2-c2cc(OC)ccc2OC)c1,-9%,?,20%,0%,7.9µM*,-1%
CCCOc1ccc(-c2nn(-c3ccccc3)cc2/C=C2\SC(N)=NC2=O)cc1,7%,5%[59 µM],25%,-16%,6%,4%
COc1ccc(NC2c3ccccc3C(=O)N2Cc2ccccc2Cl)cc1OC (stereo not drawn),-14%,50µM*,?,?,-18%[11.4 µM],?
CC(C)=CCN1CCN(Cc2cccn2-c2ncccn2)CC1CCO (stereo not drawn),3%,-8%,14%,2%,1%,-12%
Cc1cc(NC(=O)CSc2nc(C3CC3)nc3sc4c(c23)CCC(C)C4)no1 (stereo not drawn),-5%,.,23%,.,-7%,.
COc1cccc(/C=C/C(=O)OCC(=O)c2ccccc2)c1OC,-6%,.,101%,5%,24%,.
O=C(Nc1ncc([N+](=O)[O-])s1)c1cccs1,-8%,-44%[12.7 µM],14%,-5%,-12%,-1%
CCCCN=C(NNc1ccc(Br)cc1)C(=O)OCC,-3%,11µM*,-10%,?,?,?
O=C(COC(=O)CSc1ccc([N+](=O)[O-])cc1)NCCCc1ccccc1,8.4µM*,.,-14%,?,?,?
N#CC1=C(N)Oc2cc(O)ccc2C1c1cccnc1 (stereo not drawn),1%,10%,18%,-1%,-1%,-3%
COCc1cc(C)nc(OCC(=O)N/N=C/c2ccc(O)cc2O)c1C#N,-5%,28%,44%,1%,-34%,40µM*
O=C(CCN1C(=O)/C(=C/c2ccccc2)SC1=S)NCCCN1CCOCC1,-9%,8%,4%,?,-13%,-13%
Cc1nc2cc(NC(=O)COc3cccc(F)c3)ccc2o1,.,.,.,8%,.,.
CCc1ccc(NC(=O)C(C)OC(=O)c2ccc(NS(=O)(=O)c3ccc(C)c([N+](=O)[O-])c3)cc2)cc1 (stereo not drawn),?,?,-4%,?,-33%,-9%
COc1ccc(/C=C(/NC(=O)c2ccc(C)cc2)C(=O)NCc2ccncc2)cc1,-16%,3%,76%,5%,-31%,-21%
CCCCn1cnc2c([nH]c3ccccc32)c1=O,-5%,16%[0.501 µM],38%,-5%,-3%,-8%
COc1ccccc1NC(=O)c1ccc(Br)o1,-1%,7%[12.7 µM],39%,0%[57.4 µM],2%,10%
SMILES,PLK1 PBD block,G9a inh,HP1b binding inh,12-LOX inh,JMJD2A Tudor inh,BAZ2B inh
Cn1c(=O)c2c(-c3ccccc3Br)n(C(C)(C)C)cc2n(C)c1=O,.,-32%[59 µM],-8%,-27%,-32%,79µM*
Cc1sc2ncnc(NCCN3CCOCC3)c2c1C,5%,8.9µM*,-50%,0%,1.6µM*,50µM*
O=C(c1ccc2c3c(cccc13)CC2)C1CCCN(C(=O)c2cc[n+]([O-])cc2)C1 (stereo not drawn),-15%,2%,27%,-5%,-1%,-1%
N#Cc1nc(COc2ccccc2Cl)oc1N1CCCC1,1%,7.9µM*,?,39%,?,13µM*
COc1cc(-c2csc(C)n2)ccc1O,-1%,-1%[12.7 µM],20%,0%,-1%,5%
S=c1[nH]nc(C2CCCCC2)n1/N=C/c1cccs1,-27%,?,-21%,-24%,50µM*,-38%
CCCCCCCCCOC(=O)C(CC(=O)O)N1CCOCC1 (stereo not drawn),-3%,?,23%,?,-11%,-33%
COc1ccc(C(=O)c2nccc3cc(OC)c(OC)cc23)cc1OC,3%,-25%[2.33 µM],13%,.,-15%,-34%
O=c1[nH]c2ccc(NC(=S)Nc3ccc(Cl)cc3)cc2[nH]1,-29%,-2%[59 µM],-10%,?,-17%,8%
O=C(NC1CCN(C(=S)NCc2ccco2)CC1)NC12CC3CC(CC(C3)C1)C2,30µM*,3%[59 µM],12%,-9%,-13%,-3%
Cc1ccc(NC(=O)CN2C(=O)NC(C)(c3ccc(Cl)cc3)C2=O)cc1 (stereo not drawn),-14%,11%,4%,-29%,-8%,6%
C/C(CCN1CCCCc2nc(C)c(C)cc21)=N\OC[C@@H](O)[C@H]1O[C@@H]2OC(C)(C)O[C@@H]2[C@H]1O,.,50µM*,.,.,.,-18%
CN(C)c1ccc(/C=N/NC(=O)c2sccc2-n2cccc2)cc1,-14%,28µM*,17%,0%,-17%,-24%
NS(=O)(=O)c1ccc(CCNC(=O)CSc2nc3ccsc3c(=O)n2C2CC2)cc1,-2%,71µM*,43%,0%,1%,15%
COc1ccc(CNC(=O)c2cc3c(C)nc4ccccc4c3o2)c(OC)c1,-2%,-10%,22%,.,0%,2%
O=[N+]([O-])c1ccc(N/N=C/c2ccc(O)c(O)c2O)c(S(=O)(=O)N2CCOCC2)c1,3µM*,.,20µM*,-3%,45µM*,32µM*
CC(C)c1ccccc1OCC(=O)Nc1cc(S(=O)(=O)N2CCOCC2)ccc1N1CCCC1,-2%,28µM*,-26%,-14%,?,-9%
CNC(=O)c1ccc2nc(-c3ccccc3)c(-c3ccccc3)nc2c1,.,.,9%[57 µM],.,-10%[57.1 µM],.
